Assay outcomes (PubChem BioAssay)
In the library only some 2.4% were active in any assay of this set; here they are far more common.
Nrf2 activator = activators of Nrf2 (ARE) signaling. 0.31% of 410,000 active. AID 624171. AREc32 ARE-luciferase reporter (MCF7-derived line), luminescence, 24 h. Potency, µM (series often up to 46.1 µM), most hits filed as activators; note: nearly all actives have a fitted effect of over 65% in size
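AREc32_Fluc, 1000 cells/well, OPTI-MEM + 5% FBS, o/n 37 deg C 5% CO2; 23 nL cpd by pin tool, 24 hr; Steady-Glo 30 min RT, luminescence.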
PINK1 modulator = PINK1 expression modulation. PINK1 immunofluorescence, high-content cytometry, 24 h. Potency, µM (doses to about 76.6 µM), usual class: activators. 0.2% of 410,000 active; active = well fitted activation curve with a large enough effect; inconclusive = small, poorly fitted or top-dose-only effect; cell line not stated here; note: nearly all actives have a fitted effect of over 65% in size
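Readout is PINK1 immunofluorescence, quantified alongside mitochondrial, cell and nuclear markers by laser-scanning microplate cytometry. Cells from a stable line were exposed to compound titrations (5 concentrations) for 24 hours, with CCCP controls.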
Epigenetic derep = regulators of epigenetic silencing causing reporter derepression in mouse cells; 0.2% of 280,000 active; murine LDR cells, GFP reporter derepression, 30 h; Potency, µM (doses to about 53.9 µM), actives largely listed as activators; AID 1865; note: nearly all actives have a fitted effect of over 60% in size
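Murine LDR cells carrying a silenced, genomically integrated CMV-driven GFP reporter were exposed to compound for 30 hours at 37 C. After PBS washes, GFP-positive cells (20–120 um objects) were counted by laser-scanning microplate cytometry.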
Nrf2 block = Nrf2 pathway inhibition; 2.1% of 360,000 active; Potency, µM (series often up to 46 µM), hits mostly inhibitors; A549 ARE-Fluc reporter, luciferase luminescence, 18-24 h; AID 504444; note: nearly all actives have a fitted effect of over 60% in size
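Nrf2 activity is the BugLite luminescence, read 15 min after reagent at room temperature, following CellTiter-Fluor cytotoxicity readout (30 min, 37C). Compound titrations were applied for 18-24 h to 5000 A549 ARE_Fluc cells/well in 5% FBS OPTI-MEM.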
A549 viability = counter-screen for Nrf2 inhibitors: cytotoxicity in A549 cells. A549 ARE-Fluc cells, CellTiter-Fluor viability, 18-24 h. Potency, µM (top dose mostly 46 µM), hits mostly inhibitors. 0.16% of 390,000 active
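Cytotoxicity counterscreen: CellTiter-Fluor fluorescence was measured in A549 ARE_Fluc cells after 18-24 h of compound exposure in a concentration series. The subsequent BugLite luminescent read reports ARE-luciferase activity.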
Numbers stand for hits; n = inactive; u = inconclusive; x = no result shown; [ ] = remark or other dose. Unless noted, calls come from the whole dose curve; as a rule, active = well fitted curve in the direction sought with a large enough effect; inconclusive = small, poorly fitted or top-dose-only effect, or another doubt; inactive = no such curve, though single readings can be large; an effect the other way counts as inactive or inconclusive.

SMILES | Nrf2 activator | PINK1 modulator | Epigenetic derep | Nrf2 block | A549 viability
Brc1ccc[n+](CCc2ccccc2)c1 | x | n | x | x | x
CN1CCN(c2cc(-c3ccc4ccccc4c3)nc3ccnn23)CC1 | n | 45µM | x | x | x
COc1cccc(-c2nn(C)c3sc(C(=O)Nc4ccc5c(c4)OCCO5)cc23)c1 | n | n | n | n | n
Cc1ccc(CNC(=O)Cn2ccc3cc(S(=O)(=O)N4CCCCCC4)ccc32)cc1 | n | n | x | 15µM | u
c1ccc(-c2nc(-c3cnc4ccccc4n3)cs2)cc1 | x | n | x | x | x
O=C(Nc1ccc(Oc2ccccc2)nc1)C1CCN(Cc2cccc(F)c2)CC1 | n | n | x | 18µM | u
O=S1(=O)N=C(Oc2ccc(Br)cc2)c2ccccc21 | x | x | x | n | n
COc1ccc(CCNC(=O)c2nc(SCc3ccccc3F)ncc2Cl)cc1OC | n | n | n | 16µM | n
Cc1cc(NCc2ccccn2)n2ncc(-c3ccc(Cl)cc3)c2n1 | n | n | u | u | n
Cc1cc(C)c(C)c(S(=O)(=O)N2CCN(c3ccccn3)CC2)c1C | n | n | x | u | n
COc1ccccc1NS(=O)(=O)c1ccc(Cl)c(NC(=S)NC(=O)C2CCCC2)c1 | n | n | n | u | n
CC(C)NC(=O)[C@@H]1C[C@@H](Sc2ccccn2)CN1C1CCN(C)CC1 | x | n | x | x | x
CCc1cccc(CC)c1NC(=O)c1cc(S(=O)(=O)N2CCc3ccccc32)cn1C | n | n | n | 23µM | n
CC(C)C[C@@H](C=O)NC(=O)[C@H](CC(C)C)NC(=O)[C@H](CC(C)C)NC(=O)OCc1ccccc1 | x | x | 1.3µM | x | x
O=C(Nc1ccc(N2CCN(c3ccc(O)cc3)CC2)cc1)Oc1ccccc1 | n | n | n | u | n
COc1ccc(N2CC(NC(=O)c3cc4ccccc4o3)CC2=O)cc1OC (stereo unspecified) | n | n | n | x | n
CSc1ccccc1NC(=O)c1csc(C)c1 | u | n | x | n | n
FC(F)(F)c1cccc(N2CCN(C(=S)NC3CCCC3)CC2)c1 | n | u | n | 23.1µM | n
O=S(=O)(Nc1ccc2c3c(cccc13)CC2)c1ccc(F)cc1 | n | n | n | x | n
Cc1cccc(CNC(=O)c2ccc(Cn3c(=O)c4cccn4c4cccnc43)cc2)c1 | n | n | 18µM | n | n
N/C(=N\OC(=O)N1CCOCC1)c1ccc(Br)cc1 | n | n | n | u | 13µM
Cc1ccc(CN(Cc2cc3cc4c(cc3[nH]c2=O)OCCO4)Cc2nnnn2Cc2ccco2)cc1 | n | n | n | 26µM | u
COc1ccccc1N1CCN(CCn2c(=O)c3c(c4ccccc4n3C)n(C)c2=O)CC1 | x | x | n | x | x
CC(C)CC(NC(=O)CCC(=O)OCC(=O)[C@@]1(O)CCC2[C@@H]3CCC4=CC(=O)C=C[C@]4(C)C3[C@@H](O)C[C@@]21C)C(=O)O (stereo partly specified) | n | n | x | u | n
Cc1ccc(C)c(NC(=O)c2ccccc2NS(=O)(=O)c2cc([N+](=O)[O-])ccc2C)c1 | n | 8.9µM | n | u | u
SMILES | Nrf2 activator | PINK1 modulator | Epigenetic derep | Nrf2 block | A549 viability
COc1ccccc1N(C)S(=O)(=O)c1ccc(C(=O)Nc2cccc(Br)c2)cc1 | n | n | x | 16µM | n
CCOC(=O)C1CCN(C(=O)c2ccc(OCC(=O)Nc3cccc(C(F)(F)F)c3)c(OC)c2)CC1 | n | n | x | 15µM | n
Cc1ccc(-c2csc(NC(=O)c3ccc(-c4ccccc4)cc3)n2)o1 | n | n | n | 2.9µM | n
CN(C)c1cccc(NC2=CC(=[N+]3CCOCC3)CC(C)(C)C2)c1 | n | n | n | n | n
CC1(C)O[C@H]2C[C@@H]3[C@H]4CCC5=CC(=O)CC[C@@]5(C)[C@]4(F)[C@@H](O)C[C@@]3(C)[C@@]2(C(=O)CCl)O1 | x | x | n | x | x
CC(C)(C)c1ccc(-n2ncc3c2CCCC3NC(=O)C2=NNC(=O)CC2)cc1 (stereo unspecified) | n | n | x | 8.2µM | n
O=S(=O)(c1ccccc1)N1CCN(C(=S)NCc2ccccc2)CC1 | n | n | n | n | n
CCS(=O)(=O)c1ncc(Cl)c(C(=O)N2CCN(c3ccc(OC)cc3)CC2)n1 | n | n | u | 20.6µM | u
COc1ccccc1Cn1c(C2CC(=O)N(c3ccccc3OC)C2)nc2ccccc21 (stereo unspecified) | n | n | n | 10.3µM | n
CCc1nnc2c(Nc3cccc(F)c3)nc3ccc(C(=O)c4ccccc4)cc3n12 | n | n | n | n | n
CCSc1nnc(C(C)NC(=O)c2ccc(OC)cc2)n1C (stereo unspecified) | x | n | x | x | x
O=C(COc1ccccc1C(=O)Nc1ccccc1)NCCCCc1ccccc1 | x | n | x | x | x
Cc1cccc(CSCCNC(=O)CN(c2ccccc2)S(=O)(=O)N(C)C)c1 | n | n | n | n | n
CNC(=O)c1ccsc1NC(=O)c1ccc(S(=O)(=O)N2CCCc3ccccc32)cc1 | n | n | n | 18.4µM | n
CCc1ccc(NC(=O)Nc2ccsc2C(=O)OC)cc1 | 13µM | n | x | u | n
O=c1[nH][nH]cc1C=Nc1ccccc1Cl | n | n | n | n | n
Cc1nc2cc(-c3cccc(F)c3)nn2c(C)c1CCC(=O)NC(C)c1ccccc1 (stereo unspecified) | n | n | n | 3.66µM | n
COCc1ccc(C(=O)N2CCOc3c(cc(-c4cc(C)c5cccc(OC)c5n4)cc3OC)C2)o1 | x | n | x | x | x
COC(=O)[C@@H](NC(=O)O[C@@H]1C(=O)c2cc(Br)ccc2O[C@H]1c1ccc2c(c1)OCO2)C(C)C | x | x | n | x | x
O=C(O)CSCC(=O)Nc1ccc(Cl)cc1C(F)(F)F | n | n | n | n | n
O=C1[C@H]2[C@H]3[C@H](O)[C@H](O)C/C(=N/OCc4ccccc4)[C@@H]3CC[C@@H]2C(=O)N1Cc1ccc2c(c1)OCO2 | x | x | n[10.1 µM] | x | x
CCCN1CCC(=O)N(C(CSc2ccc(Br)cc2)CC(C)C)CC1 (stereo unspecified) | x | x | x | u | n
CCOc1ccc(NC(=O)C2CCCN(c3c(CC)c(C)nc4ncnn34)C2)cc1 (stereo unspecified) | n | n | x | 10µM | n
Cc1ccc(NCC(=O)Nc2cccc(S(=O)(=O)N(C)C)c2)cc1S(=O)(=O)N1CCCCCC1 | n | n | x | 8.2µM | u
COc1ccccc1N(C)S(=O)(=O)c1ccc(C(=O)Nc2ccc3nc(C)sc3c2)cc1 | n[9.22 µM] | n | n | 18µM | n
SMILES | Nrf2 activator | PINK1 modulator | Epigenetic derep | Nrf2 block | A549 viability
CCc1cccc(CC)c1NC(=O)CSc1nc2ccc(N3C(=O)C4C(C3=O)[C@H]3C=C[C@@H]4C3)cc2s1 (stereo partly specified) | n | n | n | 13µM | n
Cc1ccc(NS(=O)(=O)c2cc3c(cc2N2CCC2)NC(=O)CC3)cc1C | x | x | x | u | n
COc1cc(/C=C(\C#N)c2nc3ccc(C)cc3[nH]2)c([N+](=O)[O-])cc1OC | n | n | n | u | u
CCCCCN1C=CC(=C2C(=O)c3ccccc3C2=O)C=C1 | n | n | n | 9.2µM | n
O=C(O)CNC(=O)c1ccc2c(c1)OCCO2 | n | 13µM | n | n | n[1.84 µM]
CC(C)(C)OC(=O)NCC(=O)NNC(=O)c1cc2ccccc2[nH]1 | x | x | x | n | n
